Results reported in PubChem BioAssay (Tox21).
Inconclusive results are not listed. A call without a number means that no potency is given here. The source made the active and inactive calls. Calls come from the whole dose curve.

biological target: Acetylcholinesterase (Homo sapiens) (UniProt P22303); test: Acetylcholinesterase (AChE) small molecule antagonists: colormetric cell-based qHTS assay (AID 1347395); conditions: SH-SY5Y cells AChE activity, colorimetric (Ellman); series mostly up to 115 µM; note: nearly all actives have a fitted effect of over 30% in size
Sequence (P22303 whole entry, looked up): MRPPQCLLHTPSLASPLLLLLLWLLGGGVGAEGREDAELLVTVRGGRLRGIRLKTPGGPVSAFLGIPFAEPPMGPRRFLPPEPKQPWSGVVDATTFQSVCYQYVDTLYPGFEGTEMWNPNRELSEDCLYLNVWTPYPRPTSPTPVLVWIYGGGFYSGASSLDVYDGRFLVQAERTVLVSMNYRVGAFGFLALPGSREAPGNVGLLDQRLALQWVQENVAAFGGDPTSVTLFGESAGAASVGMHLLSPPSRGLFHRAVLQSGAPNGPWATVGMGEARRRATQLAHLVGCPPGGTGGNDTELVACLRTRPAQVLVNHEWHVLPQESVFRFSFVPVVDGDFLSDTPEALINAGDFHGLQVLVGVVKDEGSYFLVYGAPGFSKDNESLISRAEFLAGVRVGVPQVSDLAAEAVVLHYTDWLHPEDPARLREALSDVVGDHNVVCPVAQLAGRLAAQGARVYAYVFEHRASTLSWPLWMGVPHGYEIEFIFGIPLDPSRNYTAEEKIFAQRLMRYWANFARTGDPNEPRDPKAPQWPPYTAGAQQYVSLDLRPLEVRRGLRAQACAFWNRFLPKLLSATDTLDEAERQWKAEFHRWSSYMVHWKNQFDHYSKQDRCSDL
Method in brief: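 SH-SY5Y cells attached overnight, exposed to compound 30 min at 37 C, then given DTNB/acetylthiocholine; after 90 min at 37 C, colorimetric thiocholine read gives cellular AChE activity.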
Potency is the fitted concentration of half-maximal effect.

Compound | Potency | outcome
Oc1ccc(Cl)cc1C1CCCC1 | inactive | –
CC1(C)CCC(C)(C)c2cc(NC(=O)c3ccc(C(=O)O)cc3)ccc21 | inactive | –
CC[N+](C)(CC)CCOC(=O)C1c2ccccc2Oc2ccccc21 | inactive | –
CCCOC(C(=O)OC1CCN(C)CC1)(c1ccccc1)c1ccccc1 | inactive | –
CCCCCCCCCCCCCCN(CCO)CCO | inactive | –
O=C(CC(=O)C(F)(F)F)c1ccccc1 | inactive | –
CCC(=O)OCc1ccc(OC)cc1 | inactive | –
CN(C)CCN(Cc1ccccc1)c1ccccn1 | inactive | –
CN(C)CCOC(c1ccc(Cl)cc1)c1ccccn1 (stereo not given) | inactive | –
O[C@@H](CNC[C@H](O)[C@H]1CCc2cc(F)ccc2O1)[C@@H]1CCc2cc(F)ccc2O1 | inactive | –
COc1ccccc1N=Nc1c(S(=O)(=O)O)cc2cc(S(=O)(=O)O)cc(NC(C)=O)c2c1O | inactive | –
CN1CCN(CCC(=O)N2c3ccccc3Sc3ccc(C(F)(F)F)cc32)CC1 | inactive | –
CC(=O)OCC1=C(C(=O)O)N2C(=O)[C@@H](NC(=O)Cc3cccs3)[C@H]2SC1 | inactive | –
C[C@@H](CN(C)C)CN1c2ccccc2Sc2ccccc21 | inactive | –
CN(C)CCOC1=Cc2ccccc2Sc2ccc(Cl)cc21 | inactive | –
C(/C=C/C=C/Nc1ccccc1)=Nc1ccccc1 | 35.6 µM (active) | –
Nc1nc2ccccc2n1Cc1ccc(F)cc1 | inactive | –
O=C(CN1CCN(Cc2ccc3c(c2)OCO3)CC1)N1c2ccccc2Sc2ccccc21 | inactive | –
CCOc1cc(N)c(Cl)cc1C(=O)NCC1CN(Cc2ccc(F)cc2)CCO1 (stereo not given) | inactive | –
c1ccc([C@H]2CN3CCSC3=N2)cc1 | – | inactive
